According to PubChem BioAssay AID1159580 (chemical genetic matrix, 2015):
Where “and” joins values, the source holds several entries; their conditions need not be identical. Identical values can stand only once. Out of some 5,500 compounds screened, about 2,000 (36%) were called active. Inconclusive results (about 18%) are left out. No stated cut-off is given here; in the data, active means normalized growth mostly below about 0.91 (no sharp cut-off); inconclusive means no clear call, values can overlap the other calls; inactive means mostly above about 0.92. The list shows a part of the results.

Assay: chemical genetic growth profiling, strain panel (AID 1159580);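 further: tested at 20 µM; growth read once vehicle control cultures reached saturation at 30 °C; 1 = growth at the plate median or of vehicle wells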
Settings: S. cerevisiae deletion strains, growth OD

Measured: normalized growth

CC(=O)Oc1cc(-c2coc3cc(OC(C)=O)c(OC(C)=O)c(OC(C)=O)c3c2=O)cc(OC(C)=O)c1OC(C)=O
0.179 (active) and 1.03 (inactive): locus YJL095W, strain BCK1, stronger effect = lower value
inactive: locus YAL030W, strain snc1, stronger effect = lower value 0.969 | locus YBR009C, strain hhf1, stronger effect = lower value 0.934 | locus YBR021W, strain FUR4, stronger effect = lower value 0.854 | locus YBR171W, strain sec66, stronger effect = lower value 0.936 | locus YBR279W, strain paf1, stronger effect = lower value 0.937 | locus YCL011C, strain gbp2, stronger effect = lower value 0.93 | locus YCL016C, strain dcc1, stronger effect = lower value 0.948 | locus YCL069W, strain vba3, stronger effect = lower value 0.96 | locus YCR088W, strain abp1, stronger effect = lower value 0.977 | locus YDL005C, strain med2, stronger effect = lower value 0.985 | locus YDL040C, strain nat1, stronger effect = lower value 0.987 | locus YDL185W, strain tfp1, stronger effect = lower value 0.978 | locus YDR001C, strain nth1, stronger effect = lower value 0.977 | locus YDR159W, strain sac3, stronger effect = lower value 0.863 | locus YDR195W, strain ref2 0.947 | locus YDR318W, strain mcm21, stronger effect = lower value 0.967 | locus YDR388W, stronger effect = lower value 0.978 | locus YDR392W, strain spt3, stronger effect = lower value 0.938 | locus YEL061C, strain CIN8 (second series), stronger effect = lower value 0.946 | locus YER016W, strain bim1, stronger effect = lower value 0.972 | locus YER110C, stronger effect = lower value 1.05 | locus YER155C, strain BEM2 (second series), stronger effect = lower value 0.906 | locus YER167W, strain BCK2, stronger effect = lower value 0.949 | locus YGL078C, strain dbp3, stronger effect = lower value 1.01 | locus YGL167C, strain pmr1, stronger effect = lower value 0.956 | locus YGL227W, strain vid30, stronger effect = lower value 0.996 | locus YGL240W, strain doc1, stronger effect = lower value 0.975 | locus YGR252W, strain gcn5, stronger effect = lower value 0.873 | locus YHR013C, strain ard1, stronger effect = lower value 0.877 | locus YHR030C, strain SLT2, stronger effect = lower value 1.05 | locus YHR079C, strain IRE1, stronger effect = lower value 1.07 | locus YHR094C, strain hxt1, stronger effect = lower value 1.03 | locus YIL125W, strain kgd1, stronger effect = lower value 1.03 | locus YIR030C, strain dcg1, stronger effect = lower value 0.974 | locus YJL092W, strain hpr5, stronger effect = lower value 0.964 | locus YJL095W, strain BCK1 (second series), stronger effect = lower value 0.945 | locus YJL115W, strain asf1, stronger effect = lower value 0.978 | locus YJL129C, strain trk1, stronger effect = lower value 0.942 | locus YJL134W, strain LCB3, stronger effect = lower value 0.936 | locus YJL154C, strain vps35, stronger effect = lower value 0.978 | locus YJL166W, strain qcr8, stronger effect = lower value 0.906 | locus YJL168C, strain set2, stronger effect = lower value 1.01 | locus YJL187C, strain SWE1, stronger effect = lower value 0.945 | locus YJR066W, strain TOR1, stronger effect = lower value 0.971
active: locus YAL013W, strain DEP1, stronger effect = lower value 0.67 | locus YAL021C, strain ccr4, stronger effect = lower value 0.81 | locus YAL026C, strain drs2, stronger effect = lower value 0.836 | locus YBL061C, strain skt5, stronger effect = lower value 0.919 | locus YBR023C, strain chs3, stronger effect = lower value 0.841 | locus YBR229C, strain ROT2, stronger effect = lower value 0.89 | locus YBR231C, strain swc5, stronger effect = lower value 0.772 | locus YCL029C, strain bik1, stronger effect = lower value 0.674 | locus YDL035C, strain GPR1, stronger effect = lower value 0.83 | locus YDL074C, strain BRE1, stronger effect = lower value 0.643 | locus YDL101C, strain DUN1, stronger effect = lower value 0.438 | locus YDL192W, strain arf1, stronger effect = lower value 0.899 | locus YDR069C, strain doa4, stronger effect = lower value 0.752 | locus YDR101C, strain arx1, stronger effect = lower value 0.827 | locus YDR137W, strain rgp1, stronger effect = lower value 0.795 | locus YDR162C, strain NBP2, stronger effect = lower value 0.717 | locus YDR297W, strain sur2, stronger effect = lower value 0.914 | locus YDR334W, strain swr1, stronger effect = lower value 0.834 | locus YDR335W, strain msn5, stronger effect = lower value 0.851 | locus YDR502C, strain sam2, stronger effect = lower value 0.898 | locus YEL003W, strain gim4, stronger effect = lower value 0.877 | locus YEL037C, strain rad23, stronger effect = lower value 0.88 | locus YER015W, strain faa2, stronger effect = lower value 0.894 | locus YER111C, strain swi4, stronger effect = lower value 0.469 | locus YER155C, strain BEM2, stronger effect = lower value 0.913 | locus YFR010W, strain ubp6, stronger effect = lower value 0.881 | locus YGL086W, strain mad1, stronger effect = lower value 0.887 | locus YGL173C, strain kem1, stronger effect = lower value 0.85 | locus YGL248W, strain PDE1, stronger effect = lower value 0.845 | locus YGL253W, strain hxk2, stronger effect = lower value 0.862 | locus YGR135W, strain pre9, stronger effect = lower value 0.871 | locus YGR229C, strain SMI1, stronger effect = lower value 0.302 | locus YHR027C, strain rpn1, stronger effect = lower value 0.885 | locus YHR079C, strain IRE1 (second series), stronger effect = lower value 0.794 | locus YHR129C, strain ARP1, stronger effect = lower value 0.844 | locus YHR142W, strain chs7, stronger effect = lower value 0.82 | locus YHR200W, strain rpn10, stronger effect = lower value 0.914 | locus YIL066C, strain RNR3, stronger effect = lower value 0.834 | locus YIL073C, strain SPO22, stronger effect = lower value 0.602 | locus YJL164C, strain tpk1, stronger effect = lower value 0.893 | locus YJL187C, strain SWE1 (second series), stronger effect = lower value 0.273
